Source: the supplement of paper PMC3334620
In all, about 33,000 sequences were measured (“E-score (-0.5 to 0.5)”: median about -0.035, highest 2% from about 0.34 on). This is one part of a sample in which the highest values are shown more often than they occur.

target: T1, Mot3 (UniProt P54785); assay: PBM E-score (8-mer binding enrichment) (E-score (-0.5 to 0.5)); higher = stronger / more preferred TF binding; conditions: protein concentration: 200 nM; construct: GST-full length
T1 sequence: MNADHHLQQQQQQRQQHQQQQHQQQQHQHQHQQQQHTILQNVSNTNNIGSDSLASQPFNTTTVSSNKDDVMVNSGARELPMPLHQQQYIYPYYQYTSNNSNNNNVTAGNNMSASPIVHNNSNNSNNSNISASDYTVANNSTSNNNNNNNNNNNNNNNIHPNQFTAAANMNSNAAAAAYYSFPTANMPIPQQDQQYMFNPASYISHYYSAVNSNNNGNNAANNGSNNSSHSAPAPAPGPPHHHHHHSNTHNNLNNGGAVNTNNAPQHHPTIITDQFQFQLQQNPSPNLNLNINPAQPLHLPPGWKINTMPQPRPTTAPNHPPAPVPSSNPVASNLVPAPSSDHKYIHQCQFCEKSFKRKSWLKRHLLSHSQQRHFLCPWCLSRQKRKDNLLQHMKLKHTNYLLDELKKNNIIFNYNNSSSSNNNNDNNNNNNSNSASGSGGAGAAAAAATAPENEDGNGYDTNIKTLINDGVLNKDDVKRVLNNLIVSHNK
Experimental: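 Universal 'all 10-mer' protein binding microarrays (Agilent AMADID 015681) probed with GST-tagged S. cerevisiae TFs (full-length or DBD) made by in vitro transcription/translation (PURExpress), about 100-200 nM. Bound TF was detected with fluorescent anti-GST. Each ungapped 8-mer (which stands for itself and its reverse complement) is scored by the PBM enrichment score (E-score), a modified Wilcoxon-Mann-Whitney statistic from -0.5 to +0.5, computed with the Universal PBM Analysis Suite. Scale: above 0.35 generally sequence-specific binding.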

Sequence	PBM E-score
CACAACAC	0.302
CATAGGCG	0.0696
AGTACACC	0.052
CAAGGAAA	0.317
AAACGTGT	0.344
CAACCAGA	0.0325
GTATGGAA	-0.156
TGAGGCCA	0.0399
TACCAATA	-0.253
CTGCAGCA	-0.0262
ATATGTAC	0.274
AAAAGGCT	0.0632
CCAAGGCG	-0.0205
AACCAAAT	0.127
GACATGAA	0.274
AGAAGGCG	0.27
ACATGTAT	0.357
AAAACATG	0.351
GCGCGTAA	0.34
AGGCTGTC	-0.15
GCAGGAGC	0.0355
CGGTCTCC	-0.283
AAAAGGAT	0.157
AGGGTACC	0.0598
ATACACAA	0.324

Sequence	PBM E-score
TACACGTA	0.362
TATGTAGA	0.333
GGAGGCAC	0.474
AACATGAT	0.349
GACACGCA	0.246
GGACAAAC	0.0402
AGCACGGA	0.102
CGCTAACG	-0.0607
GCCAGGCA	0.436
CACAGGCA	0.482
AACACGAG	0.288
ATGTACAT	0.378
GGCGCATA	-0.113
AGTGTAAA	0.28
AATGTAGA	0.221
GGACACCA	-0.23
AAGCGAGT	-0.0166
GACAGGCA	0.483
AATACAAG	0.313
CGAATTCG	-0.137
GACAGGCC	-0.139
ACAGGTAG	-0.0129
GGATGAAC	-0.105
ATTGCCCA	0.0652
CCTGCAAC	0.144

Sequence	PBM E-score
CGACTCAG	-0.219
GAAAGGTA	0.228
CCATGTAC	0.327
CTTTGTAA	0.355
TGCGTAAA	0.342
CGCAGGCA	0.482
TCGGCTAA	-0.0724
CTAACACA	0.313
ATAAACCG	-0.195
CCTTGTAA	0.392
GCCATGGA	-0.144
AGGCACCG	0.491
CGGGGATC	-0.303
AGCGCTTG	-0.185
CGCGAGAC	-0.11
CCGTTGAG	-0.213
ACGTAATA	0.35
AGGCAAAG	0.472
AAAAGGCA	0.478
TACACCGA	0.0164
TCCGGAGA	-0.297
CTATACAC	0.254
TGAAGCCA	-0.0204
CTCAGGGA	-0.251
AGTCCCAT	-0.115

Sequence	PBM E-score
ATGAGAAC	0.00278
GGTCTAAA	-0.127
AGGAAATG	0.262
CGCCTACA	0.224
CGAGGAAC	0.285
CCAGGGGA	-0.363
CGCGTGAA	0.172
TACAGGTA	0.393
GGATTAGA	-0.13
CAATTACG	0.26
TATGCGAA	-0.0122
AACAGGCT	0.305
CAAGGCCG	-0.0783
TACAGGGA	0.0536
CTTAAGAC	-0.0312
ATAAGGCC	-0.142
AATTACAC	0.402
GCAGGAAC	0.463
ATCAGCTG	-0.0375
CCCACTGC	-0.32
GACCTTCA	-0.083
ACAACATA	0.307
AGTGAGCC	-0.0781
CACTTCTG	-0.0864
GGCCCTAC	-0.281

Sequence	PBM E-score
AGGCAATC	0.481
CTCATGGA	0.261
CGTAGGCC	-0.0263
ATTCTGAG	0.0253
GGCACGCA	0.348
CGAGACCC	-0.0978
CTAGCGGA	-0.00619
ACCTGACA	0.105
ATAGGCTC	0.207
CGTAGGCA	0.487
CGTACCTA	0.395
CACGTTGC	0.158
AGGAACGG	0.463
ATAGGTAC	0.406
CCACATGA	0.0141
GCCTTGTA	0.354
CCTTTACA	0.392
ATCGGGGA	0.0758
CTAGGCAC	0.485
ACGTAACG	0.0865
TAACAGAA	0.227
GCTTACAC	0.178
CTCCAAAA	-0.179
CTTACATC	0.163
TTGCCCAA	0.111

Sequence	PBM E-score
GAGGCTAA	-0.134
CCTTTCTC	-0.0866
CCAAGCGG	-0.135
ATATGTAA	0.346
GGATGTTA	0.172
CAAGGCCA	0.0593
ATAACATG	0.36
CGCGCCAA	-0.0132
CGTGTCAA	0.342
CCTGCAGA	0.303
AGTCACCG	0.0455
ACCCGCAA	-0.0644
CTTCCACA	-0.14
GCCGCTAA	-0.0753
ACACTCCA	-0.141
GTTTCCGA	0.122
ATACCTCG	0.121
AGGCAGCC	0.317
CGGCACCC	-0.126
CATGTGTA	0.331
CACACGTA	0.208
CGTGCTAG	-0.0215
AGCACCGG	-0.32
CGCAGCCC	-0.265
GGTTTACA	0.333

Sequence	PBM E-score
CTGTAATA	0.238
AGGAGTAC	0.171
CTACAGGA	0.242
ATCTACAG	0.0501
AACCTGAG	-0.0479
CTGAGGTC	-0.255
TAAAAGGA	0.189
GTGTGTAA	0.394
CCTAGGCA	0.459
GGGCAATA	-0.132
GCTAGGCC	-0.374
ACGCTCCC	-0.0438
CATACATG	0.291
CTACAGGC	0.354
GCTACCAC	-0.216
TGTCGACA	0.111
AGCGTTTC	0.127
TGAGGGCA	-0.0148
CTGCAATC	-0.0301
CAGGCTCG	0.342
AATGTAGG	0.191
GATTGAAC	0.142
CGGCACTA	-0.184
GACTGGAA	-0.213
ATGTAAGG	0.298

Sequence	PBM E-score
ACACGTGA	0.273
ATTTACAA	0.363
ACAGGCGT	0.172
GGTGTAAA	0.297
ACACTACC	-0.089
CGCCCAAG	-0.105
CGGATCAC	-0.00917
ATCTACAT	0.349
AGGCACTA	0.484
GAAATACA	0.328
GGACAGCA	-0.224
ATCATGTC	0.245
GATAGGGA	-0.155
ATGCCCAA	-0.0977
AGCGCTAG	-0.115
AACATAGA	0.2
GTATGTTA	0.354
ACGCCGGC	-0.185
GGTGTTTA	0.0636
TTCGGCAA	0.0952
CAGGTTCG	-0.00261
CAGGCATG	0.358
GGGCACCC	-0.0287
GAATCGGC	-0.269
GCGTAATA	0.308

Sequence	PBM E-score
ACAACGAT	0.155
CCACACCC	-0.133
AGGTACAC	0.366
ATATGACG	0.0195
CTCACACA	-0.0904
GAGGAAAA	0.0527
CTACACGA	0.377
ATGCAAAG	0.128
GAAGGAGC	-0.251
ACAGTCAT	-0.0548
CTTGGCGA	-0.105
AGCACCTA	0.199
AGCAGGAG	-0.0982
GGTTAAAA	0.194
ACGAAAGG	0.153
GAGAAGTA	-0.0782
ACTTGCCT	0.479
ACGGAAAC	-0.122
GTGTATAA	0.343
GGCACCTA	0.357
ATACCTTA	-0.0699
AAGGGCAA	0.127
GAGGCCCC	-0.242
ACGTTCCT	0.447
CACAGGTG	0.0773

Sequence	PBM E-score
ACCGCTCC	-0.258
AGGTACAT	0.367
CCCACAGA	-0.053
CTTGTGTA	0.333
CGGTACGC	-0.174
ATGTATAA	0.256
AATTTTAC	0.222
GCCTTTAC	0.357
CGCGTTAG	0.187
AAAGTGTC	0.0356
CCTCGAGG	-0.336
CACCTCCA	-0.138
TCAGGAGA	-0.0813
CATTTCGG	-0.063
AAACAGGC	0.301
CCATACTC	-0.245
ATGTATTG	0.303
AAATTACG	0.249
CGTATTTC	0.215
CGTGTCAC	0.157
ACACGGTG	0.335
AGGGACTG	-0.226
ATTGTGTA	0.346
AACGTGCG	0.0588
ATCATGTG	0.198

Sequence	PBM E-score
GTATACAC	0.323
AAACGCTA	-0.0463
AAGTAGGA	0.2
CGCTGTGC	-0.0145
AAGGCTAT	-0.0295
GGAGGAAA	0.0847
GAGGCAAA	0.328
GCTTAACA	0.229
CGCGGAAG	-0.172
AGGAACCA	0.419
AATTTACA	0.382
GATCTAGC	-0.194
CAGAAATG	0.00635
CAGGAAAA	0.427
TCTAGGCA	0.458
CCTACTCA	-0.046
CGTGCCTC	0.469
CCATCTAG	-0.0951
AGAGTGGA	-0.0533
ATGTAATC	0.367
ATCTTAGC	-0.0857
AAGGCTCG	0.235
CGGCTTCA	-0.131
AGAGCCTA	0.177
GTGGTCTA	-0.279

Sequence	PBM E-score
ACCCCCTA	-0.298
CGGCAACA	0.0868
GGAAGGGA	-0.292
TAAGGAAA	0.424
AAACCTCG	-0.21
ATGGAACG	0.0262
CAAGTAGG	0.105
ATTGGCAC	-0.068
ACGCAAGG	0.153
GATTGTCC	-0.0522
TAGGAAAA	0.384
AAAGTGTG	0.0664
AATTCCGG	-0.0255
ACCAGTAA	0.016
ACTGTGTG	0.185
AAGCACCT	0.0273
GTCATGGA	-0.179
GTTGTTAA	0.275
ATGGAACA	-0.111
CCACGATA	-0.107
CCATCTCA	-0.228
CGACCCTA	-0.148
CATTCCGC	-0.146
CCTTAAGA	0.0196
ATGCGGCA	-0.115

Sequence	PBM E-score
CTTACAAA	0.15
AGGGCCCT	-0.368
GTCCGGAC	0.0843
ATTCCTTG	0.0459
GTAGGTTA	0.22
ATTCTCTC	-0.103
TAACATCA	0.25
AGGCCTCC	-0.166
AGCACGCG	0.17
ACTGAGAG	-0.0806
AGTTCCTC	0.0435
ATTACGCG	0.377
ATGTAAAG	0.411
TGAAGGAA	0.434
GAAGGAAC	0.468
CGCAGGCC	0.123
GCGGTTCC	0.0435
GCATTACA	0.35
ATGACCAG	0.199
CATTGTGA	-0.0102
ATTTTACA	0.336
CTGTTTAC	0.28
CCCCACGG	-0.224
CGGAACAA	0.0225
TCTATAGA	-0.152

Sequence	PBM E-score
CTTGGATA	-0.039
AACACGCA	0.326
AGAGACGA	-0.246
CGCATGTA	0.356
ACAACTGG	-0.229
GTCATGTA	0.356
AGTGTCGC	-0.0232
CCCATGTC	0.0657
GCTACCTA	0.0719
CGAAGGTC	-0.313
GCAGACAC	-0.00428
GCACTTAA	0.133
AACCGTAG	-0.229
TCCTCCAA	-0.0985
AATCGACA	0.201
TGTACACA	0.34
ATTACCTG	0.336
AGGGTAAT	-0.0805
ATAACACG	0.391
GCATCGCA	-0.36
AACACGGA	0.252
AGTGTAAT	0.308
GAAGGCGA	-0.0248
AGCAGGAA	0.395
CTGTAGGC	0.285
